Active and inactive are the calls of the source. The calls were made as follows: active = hit-call score of the fitted dose curve at least 0.9, where 1 is the maximum; inactive = score below 0.9.
Assay: CCTE_Padilla_ZF_Score.Edema: CCTE's 144 Hour Post-fertilization zebrafish Assay Score for Edema Malformation, Padilla Lab (AID 2284406)
Experimental: CCTE_Padilla_ZF_Phenotype_Score is a whole embryo, multiplexed assay using zebrafish ova exposed for 144 hours post fertilization on a 96-well plate.CCTE_Padilla_ZF_Score.Edema is one of one assay component(s) measured or calculated from the CCTE_Padilla_ZF_Phenotype_Score assay. It is designed to make measurements of zebrafish development as detected with brightfield microscopy of developing zebrafish embryos.Data from the assay component CCTE_Padilla_ZF_Score.Edema was analyzed into 1 assay endpoints. This assay endpoint, CCTE_Padilla_ZF_Score.Edema, was analyzed in the positive analysis fitting direction relative to DMSO as the negative control and baseline of activity. Using a type of viability reporter, gain-of-signal activity can be used to understand changes in developmentals as they relate to the whole embryo. To generalize the intended target to other relatable targets, this assay endpoint is annotated to the zebrafish development intended target family, where the subfamily is embryonic edema.
Zebrafish husbandry: Wild type adult zebrafish (Danio rerio; undefined outbred stock obtained from Aquatic Research Organisms, Hampton, NH, 03842) were housed in an AAALAC-approved animal facility at 28C with a 14:10 h light: dark cycle (lights on at 08:30 h). Adult fish (2-3 females per male; density = 15-20 adults per tank) were kept in one of several 9-liter (L) flow-through colony tanks (Aquaneering Inc., San Diego, CA). All adults in a colony tank were placed in a 2 L (static) breeding tank (Aquatic Habitats, Apopka, FL) one hour prior to light onset. Typically, adults from two to three colony tanks were mated on the same day. Two hours after light onset the adults were returned to the colony tank. All embryos were gathered from each breeder tank, pooled, and placed in a 28C water bath for 2 h, followed by two washes with 0.06% bleach (v/v) in 10% Hanks' Balanced Salt Solution (13.7 mM NaCl 0.54 mM KCl, 25 uM Na2HPO4, 130 uM CaCl2 100 um MgSO4 and 420 um NaHCO3,), hereafter referred to as Hanks' solution, for 5 min in order to remove any residual bacteria or fungi. Immediately following washing, the embryos were examined, and healthy embryos were separated from dead or unfertilized eggs and moved into fresh Hanks'. Chemical exposures: Zebrafish embryos were exposed in 96-well plates. Between 6- and 8-hours post fertilization (hpf), healthy embryos (with chorions) were transferred, one embryo per well, into 96 well (0.5 mL) microtiter plates (Cell Culture-Treated, Flat-Bottom Microplate 96 well [Corning Costar, Kennebunk, ME; Cat 09-761-145]) filled with 200 uL of Hanks' solution. A random number generator was used to assign the order in which the rows of embryos were plated in 96 well plates each week. After plating, the embryos were dosed with 0.8 uL of the chemical dosing solution then immediately sealed with AlumaSeal II (Excel Scientific Inc, Victorville, CA) to prevent volatilization of the chemicals, and then placed in a leakproof secondary container. These containers were placed in an incubator maintained on a 14:10 h light: dark cycle at 26C for rearing. On 5 dpf, live larvae were gently moved out of the plate with test chemicals and into a new 96 well mesh plate (Millipore Corp., Bedford, MA) with just the Hanks' solution. Once within the mesh well plate, the animals were rinsed with 400 uL of fresh Hanks' three times, and then the plates were covered with a non-adhesive material (Microseal A, BioRad, Hercules, CA), plate lid added, and then plate sides wrapped in Parafilm (PM992, Bermis Company, Neenah, WI), and returned to the incubator. This rinse on 5 dpf was conducted to lessen the possible exposure of the human assessors to the chemicals during detailed examination of each larva at 6 dpf.Larval assessments: On 6 dpf between 8 and 10 AM, two individual assessors, blinded to the chemical treatments, independently examined each larva for mortality, hatching status, and malformations using an Olympus SZH10 stereo microscope. […]

Compound | outcome | AC50
O=S(=O)(F)C(F)(F)C(F)(F)C(F)(F)C(F)(F)C(F)(F)C(F)(F)C(F)(F)C(F)(F)F | inactive | –
NC(=O)C(F)(F)C(F)(F)F | inactive | –
CC(O)C(F)(F)C(F)(F)F (centres undefined) | inactive | –
O=C(O)C=CC(F)(C(F)(F)F)C(F)(F)F | inactive | –
OCC(F)(F)OC(F)(F)C(F)(F)OC(F)(F)C(F)(F)OC(F)(F)F | – | 73.7 µM (active)
O=C(O)C(F)(F)OC(F)(F)C(F)(F)OC(F)(F)C(=O)O | inactive | –
OCC(F)(F)OC(F)(F)C(F)(F)OC(F)(F)C(F)(F)OC(F)(F)CO | inactive | –
C=CC(=O)OCC(F)(F)C(F)F | – | 8.88 µM (active)
O=C(O)C(F)(OC(F)(F)C(F)(F)C(F)(F)F)C(F)(F)F (centres undefined) | inactive | –
O=C(O)C(F)(F)C(F)(F)C(=O)O | inactive | –
FC(F)(F)C(F)(C(F)(F)F)C(F)(F)C(F)(F)CC1CO1 (centres undefined) | inactive | –
OCC(F)(F)OC(F)(F)C(F)(F)OC(F)(F)CO | inactive | –
O=C(O)C(F)(F)OC(F)(F)C(F)(F)OC(F)(F)F | inactive | –
COC(=O)C(F)(F)C(F)(F)OC(F)(C(F)(F)F)C(F)(F)OC(F)=C(F)F (centres undefined) | inactive | –

Reference: PubChem BioAssay (EPA / NIEHS)
